Compounds with a hit are over-represented: about 2.3% of the library has one in this group of screens.
MCL1-BIM inh: MCL1-BIM-BH3 interaction inhibition (human); GST-MCL1 / FITC-Bim-BH3 fluorescence polarization; inhibition, % at 10.9 µM; AID 2057; hit rate 0.68% among 320,000;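 active = inhibition above the mean inhibition of all tested compounds plus 3 SD, set per campaign, cut at about 40% in these data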;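 note: higher means more loss of mP so more displacement of Bim peptide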
Bcl-xL primary: blocks human Bcl-xL binding to Bim BH3 peptide; Q07817; GST-Bcl-xL / FITC-Bim BH3 peptide fluorescence polarization; hit rate 0.7% among 320,000; inhibition, % at 10.9 µM;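 active = inhibition above the mean of all tested compounds plus 3 SD, cutoff set per campaign, cut at about 30% in these data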;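 note: inhibitors lower millipolarization by displacing the labeled peptide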
Target sequence (Q07817 whole entry, looked up): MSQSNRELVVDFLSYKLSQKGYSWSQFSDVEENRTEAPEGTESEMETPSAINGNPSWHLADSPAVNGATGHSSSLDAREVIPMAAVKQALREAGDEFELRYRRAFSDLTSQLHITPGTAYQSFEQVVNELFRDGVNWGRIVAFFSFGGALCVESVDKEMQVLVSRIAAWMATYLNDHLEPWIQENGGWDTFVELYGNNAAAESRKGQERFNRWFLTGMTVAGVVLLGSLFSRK
Mcl1-Bid inh: Mcl-1/Bid interaction inhibition | Q07820 | TR-FRET Mcl-1/Bid-Dy647 peptide binding, 1536-well | hit rate 0.97% among 220,000 | inhibition, % at 21.7 µM;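 active = compounds that cut the binding signal by more than half at the single screening dose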;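 note: His-tagged Mcl-1 with europium anti-His antibody binding Bid BH3 peptide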
Mcl1-Noxa inh: disrupts binding of human Mcl-1 to Noxa peptide; hit rate 1.5% among 220,000; TR-FRET Mcl-1/Noxa peptide binding, 2 h; Q07820; AID 1022; inhibition, % at 21.7 µM;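 active = compounds that cut the protein-peptide binding signal by more than 50% relative to plate controls in a single-dose test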;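 note: His-tagged Mcl-1 with rhodamine Noxa BH3 peptide and terbium anti-His antibody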
Mcl-1 Bim block: inhibitors of Bim-Mcl-1 interaction, human | inhibition, % at 10 µM | hit rate 0.1% among 190,000 | Q07820 | AID 1009 | Bead-based flow cytometry, Bim peptide-Mcl-1 binding; in the data active = inhibition above about 40%
GLD-1 RNA inh: GLD-1-TGE RNA interaction inhibition (C. elegans); hit rate 0.44% among 320,000; inhibition, % at 5.96 µM; purified GLD-1 + fluorescein TGE RNA, fluorescence polarization; AID 2280; Q17339;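 active = percent inhibition above a per-plate cutoff, the plate mean of test compounds plus 3 SD, cut at about 30% in these data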
Bcl-xL conf: Bcl-xL (human) inhibition, MCL1 counter-screen confirmation. shares compounds with MCL1-BIM inh. GST-Bcl-xL / FITC-Bim BH3 peptide FP binding. inhibition, % at 10.9 µM. hit rate 54% among 1,700. AID 2166;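 active = inhibition above a cutoff equal to the mean inhibition of all tested compounds plus 3 SD, cut at about 30% in these data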
MCL1 BIM confirm: MCL1-BIM-BH3 interaction inhibition, confirmation. shares compounds with MCL1-BIM inh. GST-MCL1 / FITC-Bim-BH3 fluorescence polarization. inhibition, % at 10.9 µM. hit rate 61% among 1,700. AID 2168;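 active = inhibition above the average of all tested compounds plus 3 SD, cut at about 40% in these data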
Numbers stand for hits; . = inactive; / = no result given.

SMILES	MCL1-BIM inh	Bcl-xL primary	Mcl1-Bid inh	Mcl1-Noxa inh	Mcl-1 Bim block	GLD-1 RNA inh	others
C=CCOc1cccc(C2C(C(=O)c3ccc(C)o3)=C(O)C(=O)N2c2nccs2)c1 (centres undefined)	162	144	.	.	.	130	Bcl-xL conf=137;MCL1 BIM confirm=162
CC(NC(=O)c1cc2sccc2n1C)c1ccc2c(c1)OCCO2 (centres undefined)	178.2	.	.	.	.	.	Bcl-xL conf=.;MCL1 BIM confirm=.
CCN(CC)S(=O)(=O)c1cccc(C(=O)N/N=C/c2cccc(O)c2O)c1	.	.	.	.	.	.
O=C(O)C1Cc2c([nH]c3ccccc23)C(c2ccc3c(c2)OCO3)N1 (centres undefined)	59	52	.	.	.	.	Bcl-xL conf=.;MCL1 BIM confirm=.
CN(C)C(CNC(=O)c1cc2ccccc2oc1=O)c1ccccc1 (centres undefined)	.	.	/	/	/	.
C=CCNC(=S)/N=c1/ccccn1CC	.	.	.	.	/	.
O=C(Nc1ccnn1C1CCN(Cc2c(F)cccc2Cl)CC1)C1CCCC1	.	.	/	/	/	.
O=C(CNc1ccccc1OC(F)F)N1CCc2ccccc21	.	.	.	.	.	.
COc1ccc(OC)c(NC(=O)CSc2nc3ccccc3c(=O)n2CC2CCCO2)c1 (centres undefined)	.	.	/	/	/	.
CN(C)Cc1c(O)ccc2cc(-c3nc4ccccc4n3C)c(=O)oc12	64	52	/	/	/	.	Bcl-xL conf=.;MCL1 BIM confirm=.
O=C(Cc1ccccc1[N+](=O)[O-])Nc1ccc2c(c1)OCO2	.	.	.	.	.	.
CN(CC(=O)Nc1ccc(Cl)cc1)C(=O)CCC1CCCC1	.	.	/	/	/	.
C=C(C)C(=O)Nc1cccc(C2=NOC3(C2)C[C@@H](C(N)=O)N(C(=O)/C=C/CC)C3)c1 (some centres undefined)	.	.	.	.	/	.
CSc1ccc(C2Nc3cccc4cccc(c34)N2)cc1	.	.	/	/	/	.
CC1(c2nnc(-c3ccncc3)o2)CC(c2cccc(Cl)c2)=NO1 (centres undefined)	.	.	/	/	/	.
CCCCC1=CC2=C(c3ccco3)C(=O)C(C)(OC(=O)c3ccc(OC)cc3)C(=O)C2=CN1CCCCO (centres undefined)	89	79	.	.	/	42	Bcl-xL conf=.;MCL1 BIM confirm=.
Cc1cc(C(=O)OCC(=O)NC2CCCCC2C)c2ccccc2n1 (centres undefined)	/	/	/	/	/	.
COc1cccc(C(=O)/C=C/Nc2cccc(O)c2)c1	94	86	.	.	.	.	Bcl-xL conf=.;MCL1 BIM confirm=.
CCOc1ccc(N)c(SSc2cc(OCC)ccc2N)c1	.	.	/	/	/	.
O=C(O)CSc1cc(NS(=O)(=O)c2ccc(Br)cc2)c2ccccc2c1O	42	.	/	/	/	.	Bcl-xL conf=35;MCL1 BIM confirm=79
Cc1cc(O)c(CN(C)C)c2c1C(=O)/C(=C/c1ccco1)O2	61	62	/	/	/	.	Bcl-xL conf=78;MCL1 BIM confirm=89
Clc1ccc(C2Nc3cccc4cccc(c34)N2)cc1	67	44	/	/	/	.	Bcl-xL conf=.;MCL1 BIM confirm=.
O=C(NC(=S)N1CCCCCC1)c1ccc(Cl)cc1Cl	43.1	.	.	.	.	.	Bcl-xL conf=.;MCL1 BIM confirm=.
O=C(CN1CCCc2ccccc21)NC(=O)NCc1ccccc1	.	.	.	.	/	.
COc1ccc(N/C=C/C(=C(C#N)C#N)N(C)C)cc1	.	.	.	.	.	.
C=CCc1cccc(/C=N/NC(=O)CNc2cccc3ccccc23)c1O	47	.	.	.	.	.	Bcl-xL conf=.;MCL1 BIM confirm=54
Cc1ccc(-c2nc(N/N=C/c3cccnc3)c3ccccc3n2)cc1	.	.	.	.	.	.
CCC1CCCCN1C(=O)c1cc(COc2ccc(-n3cncn3)cc2)on1 (centres undefined)	.	.	/	/	/	.
COC(=O)C1=C(O)/C(=C\c2ccc(CNS(=O)(=O)c3ccccc3)o2)N=C1C	48.4	44.8	.	.	.	.	Bcl-xL conf=30.7;MCL1 BIM confirm=54.3

Bioassay records deposited in PubChem by several laboratories.
